The record followed here is the supplement of paper PMC9950053.

Each structure is given as a SMILES string. Counter-ions that a name gives are not always drawn.

For the assay, the system named is Danio rerio larvae (5 dpf). Nature of the assay: combined upward orientation toward moving lines (periods 7-14) minus DMSO control (percentage points); higher = more orientation with moving lines than DMSO larvae. As to conditions: 10 µM; exposure time: 3 h pre-incubation + 3 h imaging. The protocol:
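Wild-type 5 dpf zebrafish larvae (n=48 per drug, 96-well plates, 28.5 °C) were exposed to Tocris FDA-approved library compounds at 10 µM (0.1% DMSO) for 3 h before and 3 h during imaging. Images were taken every 6 s during visual (moving coloured lines) and acoustic stimuli, and larvae were tracked with the DeepLabCut-based Z-LaP Tracker. Each behavioural measure is the treated-group mean minus the DMSO vehicle control mean (n=844), in percentage points. This mapping covers compounds with 4-character plate codes.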
As for `CN1C[C@H](C(=O)N[C@]2(C)O[C@@]3(O)[C@@H]4CCCN4C(=O)[C@H](Cc4ccccc4)N3C2=O)C[C@@H]2c3cccc4[nH]cc(c34)C[C@H]21` [Dihydroergotamine mesylate], the “combined upward orientation toward moving lines” value is -20.6. Turning to `Cc1cccc([C@H](C)c2c[nH]cn2)c1C` [Dexmedetomidine hydrochloride], the “combined upward orientation toward moving lines” value was -0.0673. Next, `C=C1C[C@@H]2[C@H](CC[C@]3(C)C(=O)CC[C@@H]23)[C@@]2(C)C=CC(=O)C=C12` [Exemestane]: 1.27; `CC(C)C[C@H]1C(=O)N2CCC[C@H]2[C@]2(O)O[C@](NC(=O)[C@@H]3C=C4c5cccc6[nH]c(Br)c(c56)C[C@H]4N(C)C3)(C(C)C)C(=O)N12` [Bromocriptine mesylate]: -39. Turning to `CCN(C)C(=O)Oc1cccc([C@H](C)N(C)C)c1` [Rivastigmine tartrate], the “combined upward orientation toward moving lines” value is -5.99. In the case of `COc1cc2c(cc1OC)C1CC(=O)C(CC(C)C)CN1CC2` (stereo unspecified) [Tetrabenazine], the “combined upward orientation toward moving lines” value was -21.4. In the case of `O=c1[nH]c2ccccc2n1C1CCN(CCCC(c2ccc(F)cc2)c2ccc(F)cc2)CC1` [Pimozide], the “combined upward orientation toward moving lines” value is -5.82. `CC(O)(CS(=O)(=O)c1ccc(F)cc1)C(=O)Nc1ccc(C#N)c(C(F)(F)F)c1` (stereo unspecified) [Bicalutamide]: the “combined upward orientation toward moving lines” value was -2.4.

Consider `N[C@@H]1C[C@H]1c1ccccc1` [Tranylcypromine hydrochloride], for which the “combined upward orientation toward moving lines” value worked out at 1.03. As for `CC[C@@H](C(N)=O)N1CCCC1=O` [Levetiracetam], the “combined upward orientation toward moving lines” value is -2.84. As to `C=CCN1C[C@H](C(=O)N(CCCN(C)C)C(=O)NCC)C[C@@H]2c3cccc4[nH]cc(c34)C[C@H]21` [Cabergoline], the “combined upward orientation toward moving lines” value is -13.9.
